The full data set covers some 8,800 targets. This sample favours those with a hit. About 0.5% of all pairs of compound and target were hits.
These targets were tested with COc1cc(Nc2ncc3c(n2)-c2ccc(Cl)cc2C(c2c(F)cccc2OC)=NC3)ccc1C(=O)O [alisertib] (assay: log2 fold change, soluble protein after heating vs DMSO (PISA); higher = thermal stabilisation; K562 lysate, 10 uM; active = over 0.2 and 3.5 SD of the protein, either way, in both replicates (recomputed)).
Outline: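 Dounce homogenisation of K562 pellets in PBS pH 7.4 with 1 mM MgCl2 produced a crude extract, used at 1 mg/mL protein. Exposure to 10 μM compound lasted 30 min, and aliquots were then heated for 3 min across 48°C-58°C, pooled and brought to 0.5% NP-40 at 4°C. The supernatant after 21,000xg for 90 min was quantified by TMTpro 16plex LC-MS/MS with channel sums equalised. Duplicate values are given as log-two fold change in thermal stability relative to solvent controls.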

Sequence of UniProt Q8N7R7 (Q8N7R7 whole entry, looked up): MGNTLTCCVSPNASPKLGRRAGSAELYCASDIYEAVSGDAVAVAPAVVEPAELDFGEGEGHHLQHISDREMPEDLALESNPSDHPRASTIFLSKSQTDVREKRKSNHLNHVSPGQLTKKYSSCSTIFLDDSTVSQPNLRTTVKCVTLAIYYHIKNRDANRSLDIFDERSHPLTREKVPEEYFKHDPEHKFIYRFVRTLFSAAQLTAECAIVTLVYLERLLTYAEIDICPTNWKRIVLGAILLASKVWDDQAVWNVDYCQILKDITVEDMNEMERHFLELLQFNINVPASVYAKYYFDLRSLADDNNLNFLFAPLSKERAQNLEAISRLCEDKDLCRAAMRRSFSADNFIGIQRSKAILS
Sequence of UniProt Q9Y2V0 (Q9Y2V0 whole entry, looked up): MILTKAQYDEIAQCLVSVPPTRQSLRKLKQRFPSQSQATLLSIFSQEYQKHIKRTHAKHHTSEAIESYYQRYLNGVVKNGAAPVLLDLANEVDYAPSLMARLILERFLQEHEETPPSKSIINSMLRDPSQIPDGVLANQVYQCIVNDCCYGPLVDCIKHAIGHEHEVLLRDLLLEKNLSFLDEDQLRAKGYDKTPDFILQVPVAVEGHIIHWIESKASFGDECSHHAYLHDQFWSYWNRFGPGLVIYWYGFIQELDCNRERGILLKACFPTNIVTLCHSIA
Sequence of UniProt Q5T9A4 (Q5T9A4 whole entry, looked up): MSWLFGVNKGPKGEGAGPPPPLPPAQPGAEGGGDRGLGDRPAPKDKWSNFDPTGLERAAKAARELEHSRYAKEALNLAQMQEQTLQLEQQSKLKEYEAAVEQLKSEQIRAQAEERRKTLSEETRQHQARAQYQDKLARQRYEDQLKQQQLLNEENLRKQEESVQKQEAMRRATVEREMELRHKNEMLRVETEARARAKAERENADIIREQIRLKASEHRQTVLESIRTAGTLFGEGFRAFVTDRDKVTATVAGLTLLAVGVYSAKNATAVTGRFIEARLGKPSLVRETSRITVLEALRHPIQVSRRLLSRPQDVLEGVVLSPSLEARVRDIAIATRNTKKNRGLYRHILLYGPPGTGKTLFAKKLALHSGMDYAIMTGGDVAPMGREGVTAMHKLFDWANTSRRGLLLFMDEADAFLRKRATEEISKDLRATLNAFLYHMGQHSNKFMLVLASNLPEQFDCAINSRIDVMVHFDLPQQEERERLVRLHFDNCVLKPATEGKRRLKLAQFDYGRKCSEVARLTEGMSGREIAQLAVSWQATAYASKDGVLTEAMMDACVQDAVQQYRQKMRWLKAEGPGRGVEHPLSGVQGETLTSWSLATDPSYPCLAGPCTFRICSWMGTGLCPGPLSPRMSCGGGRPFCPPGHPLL
Sequence of UniProt P49918 (P49918 whole entry, looked up): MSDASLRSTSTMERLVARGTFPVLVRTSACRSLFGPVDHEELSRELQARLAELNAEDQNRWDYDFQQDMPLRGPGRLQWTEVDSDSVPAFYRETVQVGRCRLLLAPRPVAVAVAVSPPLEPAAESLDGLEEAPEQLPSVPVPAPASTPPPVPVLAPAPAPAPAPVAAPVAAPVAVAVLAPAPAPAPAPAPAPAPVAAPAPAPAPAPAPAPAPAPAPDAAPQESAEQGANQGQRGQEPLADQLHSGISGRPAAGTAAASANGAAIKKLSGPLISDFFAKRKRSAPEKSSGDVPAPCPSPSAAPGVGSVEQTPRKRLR
Sequence of UniProt O95352 (O95352 whole entry, looked up): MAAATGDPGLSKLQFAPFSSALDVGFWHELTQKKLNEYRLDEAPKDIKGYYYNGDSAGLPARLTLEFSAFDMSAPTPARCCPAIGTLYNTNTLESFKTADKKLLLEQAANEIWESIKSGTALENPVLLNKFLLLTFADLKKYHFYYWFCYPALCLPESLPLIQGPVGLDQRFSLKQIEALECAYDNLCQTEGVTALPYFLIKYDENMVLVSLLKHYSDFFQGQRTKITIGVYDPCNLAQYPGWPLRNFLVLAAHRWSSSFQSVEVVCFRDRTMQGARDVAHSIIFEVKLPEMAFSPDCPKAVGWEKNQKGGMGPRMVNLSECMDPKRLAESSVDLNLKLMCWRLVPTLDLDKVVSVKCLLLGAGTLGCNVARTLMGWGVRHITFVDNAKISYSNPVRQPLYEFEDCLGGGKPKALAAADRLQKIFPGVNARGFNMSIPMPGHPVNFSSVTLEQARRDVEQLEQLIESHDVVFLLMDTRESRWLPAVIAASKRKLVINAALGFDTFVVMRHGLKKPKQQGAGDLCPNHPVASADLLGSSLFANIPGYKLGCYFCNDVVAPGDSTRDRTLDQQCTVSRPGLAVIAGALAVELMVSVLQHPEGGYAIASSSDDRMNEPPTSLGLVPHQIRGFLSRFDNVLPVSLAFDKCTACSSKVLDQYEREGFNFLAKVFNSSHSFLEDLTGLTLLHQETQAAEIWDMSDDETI
Sequence of UniProt Q13535 (Q13535 whole entry, looked up): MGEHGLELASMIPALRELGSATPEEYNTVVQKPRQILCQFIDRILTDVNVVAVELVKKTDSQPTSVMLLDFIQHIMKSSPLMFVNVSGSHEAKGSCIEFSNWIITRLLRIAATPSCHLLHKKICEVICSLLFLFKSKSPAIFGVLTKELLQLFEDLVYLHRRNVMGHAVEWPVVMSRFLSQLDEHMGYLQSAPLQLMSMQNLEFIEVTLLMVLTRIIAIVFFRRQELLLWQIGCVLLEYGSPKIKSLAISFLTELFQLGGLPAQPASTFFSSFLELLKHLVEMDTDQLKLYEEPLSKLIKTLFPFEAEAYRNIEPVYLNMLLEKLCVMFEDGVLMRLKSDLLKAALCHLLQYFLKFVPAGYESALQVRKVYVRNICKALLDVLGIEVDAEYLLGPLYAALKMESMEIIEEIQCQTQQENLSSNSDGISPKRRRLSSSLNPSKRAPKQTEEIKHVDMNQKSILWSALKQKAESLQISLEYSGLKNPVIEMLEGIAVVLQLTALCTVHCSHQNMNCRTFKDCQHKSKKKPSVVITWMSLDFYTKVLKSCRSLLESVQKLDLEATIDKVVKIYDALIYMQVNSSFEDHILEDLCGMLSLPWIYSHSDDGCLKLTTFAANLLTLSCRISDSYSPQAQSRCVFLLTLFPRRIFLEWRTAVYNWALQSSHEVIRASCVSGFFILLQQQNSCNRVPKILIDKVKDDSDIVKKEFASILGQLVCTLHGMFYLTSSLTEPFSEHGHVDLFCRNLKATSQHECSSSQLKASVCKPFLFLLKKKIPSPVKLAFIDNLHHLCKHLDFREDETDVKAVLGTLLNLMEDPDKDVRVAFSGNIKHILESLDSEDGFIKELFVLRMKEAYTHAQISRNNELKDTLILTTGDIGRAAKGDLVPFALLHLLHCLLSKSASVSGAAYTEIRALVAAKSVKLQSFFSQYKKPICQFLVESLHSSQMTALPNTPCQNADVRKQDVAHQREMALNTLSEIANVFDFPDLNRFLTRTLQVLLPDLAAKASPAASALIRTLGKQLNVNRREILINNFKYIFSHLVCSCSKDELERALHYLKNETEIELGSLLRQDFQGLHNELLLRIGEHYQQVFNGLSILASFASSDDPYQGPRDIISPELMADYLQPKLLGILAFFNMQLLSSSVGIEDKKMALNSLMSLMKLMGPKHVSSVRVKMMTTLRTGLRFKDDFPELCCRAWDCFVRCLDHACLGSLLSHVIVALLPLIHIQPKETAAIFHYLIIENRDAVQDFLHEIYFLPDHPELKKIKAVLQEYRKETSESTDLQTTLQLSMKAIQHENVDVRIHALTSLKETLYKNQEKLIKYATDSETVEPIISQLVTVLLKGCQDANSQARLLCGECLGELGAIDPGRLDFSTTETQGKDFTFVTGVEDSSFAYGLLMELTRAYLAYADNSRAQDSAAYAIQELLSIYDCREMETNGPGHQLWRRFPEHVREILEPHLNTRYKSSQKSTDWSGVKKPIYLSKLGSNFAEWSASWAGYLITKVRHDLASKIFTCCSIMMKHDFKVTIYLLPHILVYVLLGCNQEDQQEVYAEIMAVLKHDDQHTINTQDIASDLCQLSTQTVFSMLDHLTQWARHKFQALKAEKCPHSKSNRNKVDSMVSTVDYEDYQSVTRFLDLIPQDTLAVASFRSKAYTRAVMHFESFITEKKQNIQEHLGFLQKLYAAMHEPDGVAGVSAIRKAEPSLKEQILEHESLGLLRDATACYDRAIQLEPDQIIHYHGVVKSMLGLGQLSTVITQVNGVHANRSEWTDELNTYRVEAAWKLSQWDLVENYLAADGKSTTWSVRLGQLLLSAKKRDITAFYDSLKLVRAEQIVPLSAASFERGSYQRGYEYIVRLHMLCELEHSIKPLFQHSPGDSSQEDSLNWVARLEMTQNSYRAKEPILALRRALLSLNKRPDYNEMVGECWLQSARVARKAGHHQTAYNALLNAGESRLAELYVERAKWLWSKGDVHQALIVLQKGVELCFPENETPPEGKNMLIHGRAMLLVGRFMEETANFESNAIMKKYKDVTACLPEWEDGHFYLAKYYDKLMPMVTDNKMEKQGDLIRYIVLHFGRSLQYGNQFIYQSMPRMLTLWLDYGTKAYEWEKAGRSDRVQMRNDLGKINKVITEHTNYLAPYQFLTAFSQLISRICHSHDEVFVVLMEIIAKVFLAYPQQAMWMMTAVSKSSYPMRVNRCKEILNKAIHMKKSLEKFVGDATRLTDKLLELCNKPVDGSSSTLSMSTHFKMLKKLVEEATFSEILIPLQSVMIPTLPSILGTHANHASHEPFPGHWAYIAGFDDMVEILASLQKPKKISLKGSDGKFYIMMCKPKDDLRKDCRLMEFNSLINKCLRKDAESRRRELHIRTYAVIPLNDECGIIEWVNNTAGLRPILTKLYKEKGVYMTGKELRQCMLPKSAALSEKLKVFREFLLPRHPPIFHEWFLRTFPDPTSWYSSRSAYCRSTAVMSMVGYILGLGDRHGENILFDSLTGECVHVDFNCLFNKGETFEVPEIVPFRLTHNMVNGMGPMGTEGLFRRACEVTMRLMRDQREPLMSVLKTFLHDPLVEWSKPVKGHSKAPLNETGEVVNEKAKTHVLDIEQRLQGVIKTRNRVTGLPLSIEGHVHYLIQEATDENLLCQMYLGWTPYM

log2 fold change, inactive:
CARD9 (UniProt Q9H257) -0.004
ATG13 isoform 2 (UniProt O75143) 0.038
CCDC25 (UniProt Q86WR0) -0.027
CCPG1 isoform 5 (UniProt Q9ULG6) -0.073
BRAF (UniProt P15056) -0.021
CALB2 (UniProt P22676) -0.008
CES2 isoform 4 (UniProt O00748) -0.084
CCDC47 (UniProt Q96A33) 0.037
CCNB2 (UniProt O95067) -0.076
ATP2B4 (UniProt P23634) -0.104
CDKN1C (UniProt P49918) -0.082
ATAD3B (UniProt Q5T9A4) 0.006
CEP76 (UniProt Q8TAP6) 0.002
CDK13 (UniProt Q14004) 0.043
C2CD5 isoform 3 (UniProt Q86YS7) -0.016
CDAN1 (UniProt Q8IWY9) 0.02
ATRIP (UniProt Q8WXE1) 0.016
CAMK2G isoform 8 (UniProt Q13555) -0.013
CDC16 (UniProt Q13042) -0.008
CDC7 (UniProt O00311) -0.059
BNIP1 (UniProt Q12981) 0.004
CAD (UniProt P27708) -0.007
CFDP1 (UniProt Q9UEE9) -0.013
C15orf41 (UniProt Q9Y2V0) 0.023
CDC123 (UniProt O75794) -0.004
BMS1 (UniProt Q14692) 0.035
CCNA2 (UniProt P20248) -0.029
ATE1 isoform 2 (UniProt O95260) 0.021
BPHL (UniProt Q86WA6) 0.085
ATR (UniProt Q13535) 0.115
BORCS5 (UniProt Q969J3) -0.014
CCNYL1 (UniProt Q8N7R7) -0.012
CBFA2T3 (UniProt O75081) 0.031
ATG7 (UniProt O95352) 0.006
CAMKK2 (UniProt Q96RR4) -0.01
C19orf54 (UniProt Q5BKX5) -0.099
ATXN2 (UniProt Q99700) -0.032
CASP3 (UniProt P42574) -0.037
CAMKK1 isoform 2 (UniProt Q8N5S9) -0.033
